ChEMBL document CHEMBL1157539, “Thousands of chemical starting points for antimalarial lead identification” (Nature, 2010)

System: Plasmodium falciparum
Assay: GSK_TCMDC: Inhibition of Plasmodium falciparum 3D7 in whole red blood cells, using parasite LDH activity as an index of growth. Test compounds present at 2uM
Format: functional

SMILES | Inhibition [%]
Br.N=C(N)c1ccc(C(=O)Nc2cccc(C(=N)N)c2)cc1 | 88
CN(C)c1cc(C(=O)N[C@@H](Cc2ccccc2)[C@H](O)CNC2CCCCC2)cc2[nH]ccc12.O=CO | 98
CC(=O)Nc1nnc(SCc2c(C)cc(C(C)(C)C)cc2C)s1 | 98
O=C(NC1CCN(Cc2ccccc2)CC1)c1ccc(CNC2CCN(Cc3ccccc3)CC2)cc1.O=C(O)C(F)(F)F | 99
COc1cc(NC(=O)/C=C/c2cc(F)cc(F)c2F)cc(OCCN2CCCCC2)c1.O=C(O)C(=O)O | 100
Cc1cc(NCc2ccc(F)cc2)nc2cc(O)ccc12 | 98
Cc1ccc(NC(=O)Nc2cccc(Cl)c2)cc1-c1ccc(C(=O)Nc2ccncc2)cc1 | 97
Cl.N=C(N)c1ccc(NC(=O)Cc2nc3cc(C(=N)N)ccc3[nH]2)cc1 | 87
COc1ccc(S(=O)(=O)NC2CCN(CCNC(=O)Nc3cc(C)nc4ccccc34)C2)cc1 (stereo not given) | 88
O=C(N/N=C/c1nc2ccccc2[nH]1)c1cccc([N+](=O)[O-])c1 | 99
SC(=Nc1ccc(Cl)c(Cl)c1)NN=Cc1ccccn1 | 98
CCc1ccc(NC(=O)c2ccc(CN3CCCN(CCC(C)C)CC3)cc2)cc1.O=C(O)C(F)(F)F | 96
N=C1NC(c2ccccc2)(c2ccccc2)C(=O)N1CC=Cc1ccccc1.O=C(O)C(F)(F)F | 98
O=C(/C=C/c1ccccc1Cl)Nc1ccc(Br)c(OCCN2CCCCC2)c1.O=C(O)C(=O)O | 99
Nc1cccc(CNCc2cccc(-c3ccc(-c4nc5ccccc5[nH]4)cc3)c2)c1.O=C(O)C(F)(F)F | 100
COc1cc(C(=O)Nc2cccc(-c3cn4cccc(C)c4n3)c2)cc(OC)c1OC | 99
CCNc1c2ccc(Cl)cc2nc2ccc(OC)cc12.Cl | 99
O=C(/C=C/c1ccc(Cl)c(Cl)c1)NCCCCCN1CCC(NC(=O)Nc2ccc(OC(F)F)cc2)CC1 | 100
N#Cc1cccc(CN2CCCN(c3ccc(NC(=O)c4cccs4)cc3)CC2)c1.O=C(O)C(F)(F)F | 96
Oc1ccc2ccccc2c1C=NNc1nc(=Nc2ccccc2)nc(N2CCOCC2)[nH]1 | 100

SMILES | Inhibition [%]
c1ccc(C2CCC(N3CCC(N4CCN(c5ccccc5)CC4)CC3)CC2)cc1 (stereo not given) | 97
Cl.O=C(NCCCCN1CCC(c2ccc(OC(F)(F)F)cc2)CC1)c1ccc(NC(=O)c2ccc(Cl)cc2)cc1 | 99
Cc1cccc2nc(-c3cccc(-c4cccc(CN5CCC(CO)CC5)c4)c3)[nH]c12.O=C(O)C(F)(F)F | 100
O=C(Nc1cccc(-c2ccc(-c3nc4cc(C(F)(F)F)ccc4[nH]3)cc2)c1)c1c[nH]cn1 | 91
COc1cc(OC)c2c(c1Cl)O[C@]1(C2=O)C(=O)C(Cc2ccccc2)(Cc2ccccc2)C(=O)C[C@H]1C | 90
COc1ccc2nc3cc(Cl)ccc3c(NCCNCC(O)CO)c2n1.Cl (stereo not given) | 100
CCN(CC)CCCC(C)Nc1c2ccccc2nc2c1ccc1ccccc12.Cl (stereo not given) | 96
COc1cc(OC)c(OC)cc1CN1CCC2(CC1)CN(Cc1ccc(Cl)c(Cl)c1)C(=O)O2 | 90
COc1cc2s/c(=N\C(=O)c3cccc([N+](=O)[O-])c3)n(C)c2cc1OC | 92
CS(=O)(=O)N(c1ccccc1)c1cc(C(=O)N[C@@H](Cc2ccccc2)[C@H](O)CNC2CCCCC2)cc(N2CCCC2=O)c1 | 100
Cc1cccc(C)c1OC(=O)CSc1nnc(-c2ccccc2O)o1 | 97
CC(C)c1ccc(NC(=O)c2ccc(NCCCN(C)Cc3ccccc3)c([N+](=O)[O-])c2)cc1 | 100
Cc1ccc(NC(=O)c2ccc(CN3CCCN(CC4CCCCC4)CC3)cc2)cc1F.O=C(O)C(F)(F)F | 92
O=C(Nc1ccc(Cl)cc1)NC1CCN(CCCCCNC(=O)C2CC2c2ccc(Cl)c(Cl)c2)CC1 (stereo not given) | 100
c1ccc2c(CNc3nc(NCC4CCCCC4)nc4[nH]cnc34)cccc2c1 | 89
COc1cc2nc(C)nc(Nc3cccc(Br)c3)c2cc1OC.Cl | 100
CS(=O)(=O)c1ccc(CCNCc2ccc(-c3ccc(CNC4CCN(Cc5ccccc5)CC4)cc3)nc2)cc1.O=C(O)C(F)(F)F | 100
Cl.Clc1ccc(CCNCCCCCCNCCc2ccc3c(c2)OCO3)cc1 | 91
CN(C)CCCNc1ncnc2c1[nH]c1ccc(Br)cc12 | 100
CN(C)CCCNCc1ccc(-c2ccc(CNCCOc3ccccc3)cc2)cc1.O=C(O)C(F)(F)F | 100

System: Plasmodium falciparum
Assay: GSK_TCMDC: Inhibition of Plasmodium falciparum Dd2 in whole red blood cells, using parasite LDH activity as an index of growth. Test compounds present at 2uM
Format: functional

SMILES | Inhibition [%]
Br.N=C(N)c1ccc(C(=O)Nc2cccc(C(=N)N)c2)cc1 | 82
CN(C)c1cc(C(=O)N[C@@H](Cc2ccccc2)[C@H](O)CNC2CCCCC2)cc2[nH]ccc12.O=CO | 97
CC(=O)Nc1nnc(SCc2c(C)cc(C(C)(C)C)cc2C)s1 | 91
O=C(NC1CCN(Cc2ccccc2)CC1)c1ccc(CNC2CCN(Cc3ccccc3)CC2)cc1.O=C(O)C(F)(F)F | 58
COc1cc(NC(=O)/C=C/c2cc(F)cc(F)c2F)cc(OCCN2CCCCC2)c1.O=C(O)C(=O)O | 80
Cc1cc(NCc2ccc(F)cc2)nc2cc(O)ccc12 | 85
Cc1ccc(NC(=O)Nc2cccc(Cl)c2)cc1-c1ccc(C(=O)Nc2ccncc2)cc1 | 49
Cl.N=C(N)c1ccc(NC(=O)Cc2nc3cc(C(=N)N)ccc3[nH]2)cc1 | 81
COc1ccc(S(=O)(=O)NC2CCN(CCNC(=O)Nc3cc(C)nc4ccccc34)C2)cc1 (stereo not given) | 41
O=C(N/N=C/c1nc2ccccc2[nH]1)c1cccc([N+](=O)[O-])c1 | 82
SC(=Nc1ccc(Cl)c(Cl)c1)NN=Cc1ccccn1 | 85
CCc1ccc(NC(=O)c2ccc(CN3CCCN(CCC(C)C)CC3)cc2)cc1.O=C(O)C(F)(F)F | 25
N=C1NC(c2ccccc2)(c2ccccc2)C(=O)N1CC=Cc1ccccc1.O=C(O)C(F)(F)F | 70
O=C(/C=C/c1ccccc1Cl)Nc1ccc(Br)c(OCCN2CCCCC2)c1.O=C(O)C(=O)O | 25
Nc1cccc(CNCc2cccc(-c3ccc(-c4nc5ccccc5[nH]4)cc3)c2)c1.O=C(O)C(F)(F)F | 92
COc1cc(C(=O)Nc2cccc(-c3cn4cccc(C)c4n3)c2)cc(OC)c1OC | 77
CCNc1c2ccc(Cl)cc2nc2ccc(OC)cc12.Cl | 100
O=C(/C=C/c1ccc(Cl)c(Cl)c1)NCCCCCN1CCC(NC(=O)Nc2ccc(OC(F)F)cc2)CC1 | 18
N#Cc1cccc(CN2CCCN(c3ccc(NC(=O)c4cccs4)cc3)CC2)c1.O=C(O)C(F)(F)F | 95
Oc1ccc2ccccc2c1C=NNc1nc(=Nc2ccccc2)nc(N2CCOCC2)[nH]1 | 49

SMILES | Inhibition [%]
c1ccc(C2CCC(N3CCC(N4CCN(c5ccccc5)CC4)CC3)CC2)cc1 (stereo not given) | 34
Cl.O=C(NCCCCN1CCC(c2ccc(OC(F)(F)F)cc2)CC1)c1ccc(NC(=O)c2ccc(Cl)cc2)cc1 | 98
Cc1cccc2nc(-c3cccc(-c4cccc(CN5CCC(CO)CC5)c4)c3)[nH]c12.O=C(O)C(F)(F)F | 90
O=C(Nc1cccc(-c2ccc(-c3nc4cc(C(F)(F)F)ccc4[nH]3)cc2)c1)c1c[nH]cn1 | 21
COc1cc(OC)c2c(c1Cl)O[C@]1(C2=O)C(=O)C(Cc2ccccc2)(Cc2ccccc2)C(=O)C[C@H]1C | 45
COc1ccc2nc3cc(Cl)ccc3c(NCCNCC(O)CO)c2n1.Cl (stereo not given) | 100
CCN(CC)CCCC(C)Nc1c2ccccc2nc2c1ccc1ccccc12.Cl (stereo not given) | 34
COc1cc(OC)c(OC)cc1CN1CCC2(CC1)CN(Cc1ccc(Cl)c(Cl)c1)C(=O)O2 | 94
COc1cc2s/c(=N\C(=O)c3cccc([N+](=O)[O-])c3)n(C)c2cc1OC | 79
CS(=O)(=O)N(c1ccccc1)c1cc(C(=O)N[C@@H](Cc2ccccc2)[C@H](O)CNC2CCCCC2)cc(N2CCCC2=O)c1 | 97
Cc1cccc(C)c1OC(=O)CSc1nnc(-c2ccccc2O)o1 | 0
CC(C)c1ccc(NC(=O)c2ccc(NCCCN(C)Cc3ccccc3)c([N+](=O)[O-])c2)cc1 | 35
Cc1ccc(NC(=O)c2ccc(CN3CCCN(CC4CCCCC4)CC3)cc2)cc1F.O=C(O)C(F)(F)F | 61
O=C(Nc1ccc(Cl)cc1)NC1CCN(CCCCCNC(=O)C2CC2c2ccc(Cl)c(Cl)c2)CC1 (stereo not given) | 18
c1ccc2c(CNc3nc(NCC4CCCCC4)nc4[nH]cnc34)cccc2c1 | 44
COc1cc2nc(C)nc(Nc3cccc(Br)c3)c2cc1OC.Cl | 82
CS(=O)(=O)c1ccc(CCNCc2ccc(-c3ccc(CNC4CCN(Cc5ccccc5)CC4)cc3)nc2)cc1.O=C(O)C(F)(F)F | 100
Cl.Clc1ccc(CCNCCCCCCNCCc2ccc3c(c2)OCO3)cc1 | 11
CN(C)CCCNc1ncnc2c1[nH]c1ccc(Br)cc12 | 19
CN(C)CCCNCc1ccc(-c2ccc(CNCCOc3ccccc3)cc2)cc1.O=C(O)C(F)(F)F | 53
